High-throughput results (PubChem BioAssay)
Most compounds without a hit are left out; they make up all but 2.8% or so of the library.
WRN helicase inh = inhibitors of human WRN helicase. Q14191. WRN helicase unwinding, fluorescent forked duplex, kinetic. Potency, µM (series often up to 114 µM), most hits filed as inhibitors. hit rate 0.46% among 360,000. AID 651768; note: nearly all actives have a fitted effect of over 55% in size
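Primary qHTS, 1536-well format. 20 nM WRN + compound, 15 min RT; start with 100 nM forked fluorophore/quencher duplex, 2 mM ATP (final); kinetic read ex 525/em 598 nm.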
POLI inh = DNA polymerase iota (human) inhibition. hit rate 1% among 390,000. Potency, µM (highest dose often 115 µM), usual class: inhibitors. Pol iota fluorescent replication assay, 10 min
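Pol iota at 10 nM preincubated 15 min with compounds at room temperature; reaction started with fluorescent substrate, 50 nM final. Fluorescence read kinetically at 0 and 10 min; buffer-only wells as negative control.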
POLH inh = blocks human DNA polymerase eta activity; Q9Y253; recombinant Pol eta, fluorescent DNA replication assay; Potency, µM (series often up to 114 µM), actives largely listed as inhibitors; hit rate 1.2% among 390,000
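Pol eta (10 nM) was preincubated with compounds for 15 min at room temperature, after which fluorescent replication substrate (50 nM final) was added to start the reaction. Fluorescence was read kinetically at 0 and 10 min.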
Pol kappa inh = inhibitors of human DNA polymerase kappa. Q9UBT6. purified Pol kappa, fluorescent DNA synthesis assay, 10 min. Potency, µM (doses to about 107 µM), actives largely listed as inhibitors. hit rate 0.53% among 400,000. AID 588579
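Activity was followed as the change in fluorescence between reads at 0 and 10 min after starting the reaction with 50 nM substrate. Beforehand, 10 nM polymerase had been preincubated with compound for 15 min at room temperature.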
PI5P4Ka inh = PI5P4K alpha (human) kinase inhibition; P48426; hit rate 1.2% among 330,000; PI5P4Kalpha enzyme, ADP-Glo luminescence, 60 min; stronger effect = lower value; AID 652105; max response, %; active = max response of -50% or lower; inconclusive = between -30% and -50%; inactive = -30% or higher; note: value at the top dose of about 77 µM
Target sequence (P48426 whole entry, looked up): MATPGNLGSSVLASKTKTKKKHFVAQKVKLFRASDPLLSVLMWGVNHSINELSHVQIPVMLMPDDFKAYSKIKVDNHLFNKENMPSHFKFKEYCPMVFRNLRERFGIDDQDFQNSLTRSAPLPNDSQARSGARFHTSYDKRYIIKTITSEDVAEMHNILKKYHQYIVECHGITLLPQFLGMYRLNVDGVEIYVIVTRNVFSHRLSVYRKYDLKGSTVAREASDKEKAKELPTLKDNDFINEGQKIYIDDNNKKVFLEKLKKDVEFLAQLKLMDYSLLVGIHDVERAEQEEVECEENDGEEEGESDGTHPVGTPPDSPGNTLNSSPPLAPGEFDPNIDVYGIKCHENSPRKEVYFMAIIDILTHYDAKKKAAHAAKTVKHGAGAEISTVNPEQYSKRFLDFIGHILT
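ADP-Glo luminescence end-point after a 60 min room-temperature kinase reaction. PI5P4Kalpha and substrate in HEPES pH 7.4 buffer with EGTA, 0.1% CHAPS and 5% DMSO; ATP at 5 microM final.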
Pol beta inh = inhibitors of human DNA polymerase beta. P06746. Pol beta primer extension/strand displacement, fluorescence kinetic. Potency, µM (top dose mostly 114 µM), hits mostly inhibitors. hit rate 1.3% among 340,000. AID 485314
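Curves were derived by four-parameter Hill fits of normalized qHTS data. The kinetic fluorescent primer-extension read was taken at 0 and 10 min after 50 nM substrate, following a 15 min room-temperature preincubation of 10 nM enzyme with compounds.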
Hits are given with their value; i = inactive; ? = inconclusive; nt = not tested or not shown; [ ] = remark or other dose. Unless noted, calls come from the whole dose curve; as a rule, active = well fitted curve in the direction sought with a large enough effect; inconclusive = small, poorly fitted or top-dose-only effect, or another doubt; inactive = no such curve, though single readings can be large; an effect the other way counts as inactive or inconclusive.

SMILES | WRN helicase inh | POLI inh | POLH inh | Pol kappa inh | PI5P4Ka inh | Pol beta inh
CC(=O)c1sc(N/N=C\c2c(O)ccc3ccccc23)nc1C | i | ? | i | i | -52.9 | nt
CCCCNC(=O)CCCCCn1c(=O)[nH]c2ccccc2c1=O | nt | i | i | i | nt | i
Cc1cc(NC(=O)c2cc(-c3ccc(F)cc3)on2)nn1Cc1ccc(Cl)cc1 | nt | i | i | i | nt | i
O=C1C([N+](=O)[O-])=C(O)c2cccc3cccc1c23 | nt | nt | nt | nt | nt | 11.2µM
O=C(CN1CCCCCCC1)N/N=C/c1ccc([N+](=O)[O-])o1 | i[11.6 µM] | 45µM | ? | ? | i | ?
CCOc1ccccc1Oc1nc(C)nc2c1oc1ccccc12 | nt | i | i | i | nt | i
CCN(CC)CCOC(=O)c1ccc(N/C=C(/C#N)c2nc(-c3cc4ccccc4oc3=O)cs2)cc1 | i | ? | i | i | ? | i
COc1cc(CN(C(=O)c2cccc(C)c2)c2ccccn2)cc(OC)c1OC | nt | i | i | i | nt | i
CCN1C(=O)[C@H]2[C@@H](c3ccc(-c4ccc(Cl)c(Cl)c4)c(OC)c3)N[C@@](C)(C(=O)OC)[C@H]2C1=O | i | ? | i | i | -60 | nt
CCN(CC)c1ccc(/C=C(\C#N)C(N)=O)cc1 | i | i | i | i | i | ?
CCN(CC)CCOC(=O)c1ccc(N/C=C(/C#N)c2nc(-c3ccc4c(c3)OCO4)cs2)cc1 | i | i | i | i | -53.0 | ?
Cn1nc(-c2ccc(OCC(=O)Nc3cccc(C(F)(F)F)c3)cc2)c2ccccc2c1=O | nt | i | 79.4µM | i | nt | ?
O=C(Nc1ccc(-c2n[nH]c(=S)o2)cc1)c1ccccc1 | i | i | i | i | -63 | i
COc1ccc(C(=O)c2cn(CC(=O)Nc3cc(OC)cc(OC)c3)c3ccc(OC)cc3c2=O)cc1 | nt | ? | 79µM | i | nt | i
Cc1cc(C)c2oc(C(=O)Nc3ccc(S(=O)(=O)Nc4nccs4)cc3)cc(=O)c2c1 | i[11.6 µM] | 79µM | ? | ? | i | ?
Cc1cc(O)c(C=O)c(O)c1C(=O)O | nt | nt | nt | i | nt | nt
Cc1cccc(-c2noc(CN(C(=O)c3ccccc3Cl)C(C)C)n2)c1 | nt | i | i | i | nt | i
Cc1ccc(O)c(C(=O)c2cc(C#N)c(=O)n(-c3c(C)n(C)n(-c4ccccc4)c3=O)c2)c1 | i | i | i | i | nt | i
COc1ccc(-c2cc(=O)c3cc(OC)ccc3[nH]2)cc1 | i | 35.5µM | i | i | i | i
Cc1cccc(Cn2c(=O)n(CCC(=O)NCc3ccc4c(c3)OCO4)c(=O)c3sccc32)c1 | nt | i | i | i | nt | i
COc1cccc(CNS(=O)(=O)c2ccc(S(=O)(=O)N3CCCC3)cc2)c1 | i | i | i | i | i | 20µM
CS(=O)(=O)c1ccc(NC(=O)COc2ccccc2C(=O)Nc2ccccc2)cc1 | nt | i | nt | i | nt | nt
CC(C)c1ccc(NC(=O)c2cccc3c2C(=O)N(C2CCCCC2)C3)cc1 | nt | i | nt | i | nt | i
COc1ccccc1CNC(=O)c1ccc2c(c1)N(Cc1cc(C)ccc1C)C(=O)c1ccccc1S2 | nt | i | i | i | nt | i
COc1ccccc1C(=O)OCC(=O)Nc1ccc(N2CCCCC2)cc1 | nt | i | nt | i | nt | nt
CCc1nc2oc3cc(OC)ccc3c(=O)c2c(=O)n1Cc1ccco1 | i | ? | i | i | ? | 25.1µM
CCOc1ccccc1CNC(=O)C1CCN(C2=NS(=O)(=O)C(c3ccc(C)c(C)c3)=C2C)CC1 | nt | i | nt | i | nt | i
C#Cc1ccc([C@@H]2C=C(C(=O)NCc3ccccc3)O[C@H](OCC)[C@H]2CCCO)cc1 | i | i | i | i | i | i
CC(=O)c1cccc(Nc2ncnc3c2cnn3C)c1 | nt | i | i | i | nt | i
c1ccc(-c2nnsc2-c2ccccc2)cc1 | i | i | i | i | -60 | i
